SMILES strings stand for the structures. Out of some 320,000 compounds screened, about 2,100 (0.66%) were called active. About 53% were inconclusive and are not listed. The sample holds actives, similar compounds and a random draw of the others, so the mix is not that of the screen. The call rests on the fitted dose curve; in most records, active means well fitted inhibition curve with a large enough effect in the signal ratio, with a control signal flat (not every such curve was filed as active); inconclusive means small, poorly fitted or top-dose-only effect, or effect the other way, or a change in a side signal; inactive means flat fitted curve, though single readings scatter; the % refers to the signal ratio.
Potency means the concentration at half of the fitted maximal effect.

A short description of this assay: qHTS Assay for Lipid Storage Modulators in Drosophila S3 Cells.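 On cell number change: cells counted by Cell Tracker Red CMTPX staining in the red channel.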 Particulars: BODIPY lipid droplet fluorescence, 18-24 h, cells fed with added oleic acid; cell number change: measured here: cell count max response; series mostly up to 46.1 µM. The procedure, abridged:
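Laser-scanning cytometry quantifies lipid droplet accumulation (500–530 nm total intensity; droplet/cell object ratio) in oleic acid-fed (400 uM added) Drosophila S3 cells treated with a concentration series. 20 uM Triacsin C defined 100% inhibition.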
A general note: qHTS replaces the single test concentration by a dilution series.
`CCOc1ccccc1OCCCC(=O)Nc1nc2ccccc2[nH]1`: the Potency result is “inactive”.

Consider `CCOc1ccc(NC(=O)CN2C(=O)C3CCCN3C2=O)cc1` (stereo unspecified), for which the Potency result was “inactive”.

`CC(OC(=O)Cc1ccc(Br)cc1)C(=O)NC1CCCCC1C` (stereo unspecified): the Potency entry is “inactive” and the cell number change is 5.28%.

Regarding `CCNC(=O)NC(=O)C(C)OC(=O)CCCc1nc2ccccc2s1` (stereo unspecified), the Potency result is “inactive” and the cell number change is 2.05%.

For `CCC1CN(C(=O)N2CCC(C(=O)NCCc3ccc(OC)cc3OC)CC2)c2ccccc2O1` (stereo unspecified), the Potency is 5.17 µM (active) and the cell number change amounted to 1.47%.

On to `COc1ccc(CN2C(=O)c3cccnc3C2=O)cc1S(=O)(=O)NC1CCCCC1C` (stereo unspecified), for which the Potency result is “inactive” and the cell number change came out at -3.23%.

In the case of `CCn1cc(C2CC(=O)NC2=O)c2ccccc21` (stereo unspecified), the Potency entry was “inactive”.

With `c1ccc(-c2cn(C[C@H]3CC[C@@H]([C@@H]4CC[C@H](Cn5cc(-c6ccccc6)nn5)O4)O3)nn2)cc1`, the Potency result was “inactive” and the cell number change amounted to -7.49%.

On to `O=C(Cc1cccs1)N(Cc1ccco1)C1(C(=O)NC2CCCC2)CCCCC1`, for which the Potency is 3.66 µM (active) and the cell number change is -17%.

As to `CCN(Cc1ccccc1)Cc1cccc([N+](=O)[O-])c1`, the Potency result is “inactive”.

Consider `Cc1nc2n(n1)C(c1ccccc1)C1=C(CC(c3ccco3)CC1=O)N2` (stereo unspecified), for which the Potency entry was “inactive”.

Turning to `CCCN1C2CCCC1CC(NC(=S)NCCCOCC)C2` (stereo unspecified), the Potency result was “inactive” and the cell number change was determined as -29.4%.

Consider `CCN1C(=NCc2ccco2)N[C@@H](c2cccc(F)c2)C(C(=O)OC)=C1C`, for which the Potency entry was “inactive” and the cell number change was 16.3%.

As to `CCOc1ccccc1N1C(=O)c2ccc(S(=O)(=O)c3ccc(C(=O)O)cc3)cc2C1=O`, the Potency entry was “inactive” and the cell number change is 24.2%.

For the compound `Cc1ccc(N2C(=O)C(Cl)=C(N3CCOCC3)C2=O)c(C)c1`, the Potency entry is “inactive” and the cell number change came out at -6.56%.

On to `Cn1c(=O)c(C(=O)NNC(=O)c2ccccc2Br)c(O)c2ccccc21`, for which the Potency result is “inactive” and the cell number change was determined as 7.83%.

Take `Cc1nc2ccccn2c1C(=O)N/N=C/c1ccccc1`: the Potency entry is “inactive” and the cell number change is 9.24%.

In the case of `CCOCCCNS(=O)(=O)c1cc2[nH]c3c(c2cc1C)C(=O)CC(C)(C)C3`, the Potency entry was “inactive” and the cell number change turned out to be 16.9%.

On to `COc1cccc(NS(=O)(=O)c2ccc3c(c2)CCN3C(C)=O)c1`, for which the Potency was 1.64 µM (active) and the cell number change came out at -8.33%.

For `CCCn1c(SCC(=O)Nc2ccc(NC(C)=O)cc2)nc2c1c(=O)n(C)c(=O)n2C`, the Potency result is “inactive” and the cell number change is 7.69%.

Consider `O=C(NCC(F)(F)F)Nc1nnc(C(F)(F)F)s1`, for which the Potency entry was “inactive” and the cell number change was 0.475%.

Turning to `O=C(O)CN(c1ccccc1)C1SC(=O)NC1=O` (stereo unspecified), the Potency was 7.31 µM (active) and the cell number change is -8.43%.

In the case of `O=C1/C(=C\c2ccccc2)CCc2c1[nH]c1ccccc21`, the Potency result was “inactive”.

Take `CC(=O)NC(Cc1ccc(C)cc1)C(=O)NC1CCN(C(=O)NCc2ccccc2)CC1` (stereo unspecified): the Potency result is “inactive” and the cell number change amounted to 13.3%.

Take `CC(C)(C)c1cc(C(=S)N2CCN(CCO)CC2)cc(C(C)(C)C)c1O`: the Potency result was “inactive”.

Take `CCN1CCc2c(sc(NC(=S)NC(=O)c3ccc(Cl)cc3)c2C(N)=O)C1`: the Potency result is “inactive” and the cell number change worked out at 6.82%.

In the case of `CCOC(=O)CN(C(=O)CSc1nnc(CNc2ccc(C)cc2C)n1CC)c1ccccc1`, the Potency entry was “inactive” and the cell number change was -14.6%.

For the compound `CCOC(=O)C(C(=O)NCCCN1CCOCC1)C1CCCCC1` (stereo unspecified), the Potency result was “inactive” and the cell number change came out at 5.53%.

As for `O=C(O)c1cccc(NC(=S)NC(NC(=O)c2cccc([N+](=O)[O-])c2)C(Cl)(Cl)Cl)c1` (stereo unspecified), the Potency entry is “inactive” and the cell number change is -10.1%.

Consider `CCN(Cc1ccccc1)c1ccc(/C=N/NC(=S)NC(C)C)cc1`, for which the Potency entry is “inactive” and the cell number change turned out to be -13%.

Take `CC1CN(Cc2cc(=O)oc3cc(O)c(Cl)cc23)CC(C)O1` (stereo unspecified): the Potency is 1.64 µM (active) and the cell number change was -11.3%.

For the compound `Oc1c(N=Nc2ccc(F)cc2)ccc2ccccc12`, the Potency was 4.11 µM (active) and the cell number change stood at -26.4%.

`Cn1cc(/C=C/c2cc[n+](C)cc2)c2cc(F)ccc21`: the Potency was 25.9 µM (active) and the cell number change was 5.37%.

With `O=[N+]([O-])c1ccccc1S(=O)(=O)N1CCSCC1`, the Potency entry was “inactive” and the cell number change came to -12%.

With `COc1ccc(-c2ccc(NS(=O)(=O)c3cc([N+](=O)[O-])c(C)c([N+](=O)[O-])c3)cc2)nn1`, the Potency entry was “inactive” and the cell number change was -13.5%.

Regarding `O=C(N1CCCCC1)C12CC3CC(CC(C3)C1)C2`, the Potency result was “inactive” and the cell number change stood at -0.102%.

Consider `Cc1c(C(=O)NCCCN2CCCC2=O)oc2ccc(S(=O)(=O)N3CCOCC3)cc12`, for which the Potency result was “inactive” and the cell number change was -0.135%.

For the compound `O=C(NCS(=O)(=O)c1ccccc1)c1ccccc1`, the Potency is 23.1 µM (active) and the cell number change was determined as 0.335%.

On to `COC(=O)c1sccc1NS(=O)(=O)c1ccccc1[N+](=O)[O-]`, for which the Potency entry is “inactive” and the cell number change is -10.5%.

As to `COc1ccc(N2CCN(CC(O)COc3ccc4c(c3)CCC4)CC2)cc1` (stereo unspecified), the Potency entry was “inactive” and the cell number change was found to be 10.4%.

`O=C(CSc1ccc(Cl)cc1)Nn1cnnc1`: the Potency was 16.4 µM (active) and the cell number change was 7.58%.

As to `Cn1c(OCc2ccc3c(c2)OCO3)nc2c1c(=O)n(Cc1ccc(Cl)c(Cl)c1)c(=O)n2C`, the Potency result was “inactive” and the cell number change worked out at 10.2%.

`Cc1nnc(SCCN2C(=O)c3ccccc3C2=O)[nH]c1=O`: the Potency entry was “inactive” and the cell number change is -14.8%.

Consider `COc1ccccc1N(CC(=O)Nc1ccccc1C(=O)N1CCOCC1)S(C)(=O)=O`, for which the Potency result is “inactive” and the cell number change was 1.26%.

Turning to `CC(=O)c1c(C)[nH]c(C(=O)OCCCCN2C(=O)c3ccccc3C2=O)c1C`, the Potency is 0.58 µM (active) and the cell number change worked out at -18.3%.

As for `Cc1cc(NC(=O)C(C)SCC(=O)Nc2nc3c(F)cc(F)cc3s2)no1` (stereo unspecified), the Potency result is “inactive” and the cell number change is -16.6%.

As for `COc1ccc(N2CCN(C(=O)c3ccc4ccccc4n3)CC2)cc1`, the Potency result was “inactive” and the cell number change worked out at -2.64%.

In the case of `N#Cc1ccc(-c2csc(-c3ccno3)n2)cc1`, the Potency result is “inactive” and the cell number change was 9.9%.

On to `Cc1ccc(S(=O)(=O)Nc2nnc(CC(C)(C)C)s2)cc1`, for which the Potency result is “inactive” and the cell number change was -2.43%.

In the case of `Cc1cc(C)cc(Nc2cnn(C34CC5CC(CC(CC(=O)O)(C5)C3)C4)c(=O)c2Cl)c1`, the Potency is 18.4 µM (active) and the cell number change worked out at -2.34%.

As for `O=C(NCCN1CCOCC1)c1cccc(S(=O)(=O)N2CCCC2)c1`, the Potency result is “inactive” and the cell number change was 2.89%.

As for `Cc1ccccc1N1C(=O)C(Oc2ccc(Cl)cc2)C1CNCCCOC(C)C` (stereo unspecified), the Potency was 23.1 µM (active) and the cell number change is -13.5%.

For the compound `COc1ccccc1NC(=O)NNC(=O)C(C)Oc1ccc2ccccc2c1` (stereo unspecified), the Potency result was “inactive” and the cell number change is 7.76%.

Consider `Cn1c(N2CCOCC2)c(/C=N/OC(=O)c2cccnc2Cl)c2ccccc21`, for which the Potency result was “inactive”.

`CCOc1ccc(Cc2c(Cl)nc(N)nc2Cl)cc1`: the Potency result was “inactive”.

For the compound `CCOc1ccc(S(=O)(=O)N2CCC(C(=O)NCC3CCCO3)CC2)cc1Cl` (stereo unspecified), the Potency result is “inactive” and the cell number change amounted to 20.5%.

Turning to `Cc1nn2c(=O)cc(COC(=O)c3ccc(NC(=O)C(C)(C)C)cc3)nc2s1`, the Potency was 3.66 µM (active) and the cell number change is 7.59%.

For the compound `CSCCC(NC(=O)c1ccco1)C(=O)N(C)CC(=O)Nc1c(Cl)cccc1Cl` (stereo unspecified), the Potency result is “inactive”.

Regarding `Cc1sc(NC(=O)c2ccco2)c(C(c2cccnc2)N2CCN(CCO)CC2)c1C` (stereo unspecified), the Potency result is “inactive” and the cell number change was -13.8%.

Consider `CC(=O)Nc1sc(C)c(C)c1CN1CCN(S(=O)(=O)c2ccccc2)CC1`, for which the Potency entry is “inactive”.

`CSc1nsc(SCC(=O)N2CCc3ccccc32)n1`: the Potency entry is “inactive” and the cell number change came out at -10.2%.

The values are drawn from PubChem BioAssay AID2685 (National Center for Advancing Translational Sciences (NCATS), 2010).
